About 2,600 (0.72%) of roughly 360,000 compounds were called active. This excerpt belongs to a sample that is enriched for actives. Unmarked numbers belong to inactive results.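 The calls were made as follows: active = inhibition of the luminescence signal of 40% or more relative to plate controls, in a single-dose primary screen at 18.75 µM; inactive = the rest.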
Assay: blockers of HIF-2a driven luciferase – luminescence, 786-0 RCC cells, primary screen (AID 624352)
Details: 786-0 RCC cells HIF-2a reporter, overnight, at 18.8 µM, active compounds read high

Structure (SMILES)	inhibition
Cc1ccc(-c2noc(-c3ccccc3C(=O)NCC3CCCO3)n2)cc1 (stereo not drawn)	-126%
COc1ccc(C(=O)/C=C/Nc2ccccn2)cc1	51.6% (active)
CCCCNC(=O)OCCSCCS(=O)(=O)c1ccc(Cl)cc1	10.7%
C=CCn1c(SCC(=O)NC(=O)Cc2ccccc2)nc2ccccc2c1=O	15.8%
CSC1=N/C(=C\C=C\c2cccs2)C(=O)S1	-28.6%
O=C(Cc1cccc2ccccc12)NNC(=O)Nc1ccc(Cl)cc1	-196%
CC1CCc2c(c3ccccc3[nH]c2=O)O1 (stereo not drawn)	6.77%
Cc1ccc(OCC(=O)c2cc(C)n(Cc3ccco3)c2C)c([N+](=O)[O-])n1	48.1% (active)
Cc1ccc(S(=O)(=O)N(C)C)cc1NC(=O)COC(=O)C1COc2ccccc2O1 (stereo not drawn)	3.99%
O=C1C=C(c2ccc(Cl)cc2)C(=O)N1Nc1ccccc1	64.8% (active)
CCCCc1c(-c2ccc(Cl)cc2)ncn1CCc1ccccc1OC	-111%
CN(C)CC(C)(C)CNC(=O)c1cc(Br)cc(Br)c1O	8.3%
c1ccc(-c2ccnc3nc(-n4cccc4)nn23)cc1	-8.27%
COc1ccc(C2C(C#N)=C(N)Oc3n[nH]c(C)c32)cc1CN1CCN(c2ccc(F)cc2)CC1 (stereo not drawn)	16.6%
O=c1cc(C(F)(F)F)[nH]c(=O)n1C1CCCCC1	3.85%
Cc1cc(Cl)c(S(=O)(=O)NCCC(=O)O)cc1OCC(N)=O	0.473%
CCN1CCN(C(=O)C2(NC(=O)Nc3cccc(F)c3)CCCCC2)CC1	9.23%
CCc1cc(CNC(=O)CC2C(=O)NCCN2Cc2ccccc2C(F)(F)F)on1 (stereo not drawn)	7.76%
COc1ccccc1-n1nnnc1S(=O)(=O)Cc1ccc(Cl)cc1	86% (active)
N#CC1=C(N)OC2=C(C(=O)CCC2)C1C1CC=CCC1 (stereo not drawn)	-5.19%
Cc1ccc(OCCCC(=O)Nc2ccc3c(c2)OCCO3)cc1	1.79%
Cc1cccc2sc(N(CCCN(C)C)C(=O)CCS(=O)(=O)c3ccccc3)nc12	56.1% (active)
COc1ccccc1CCNC(=O)C1CCN(C(=O)/C=C/c2ccccc2)CC1	-5.61%
CCn1c(/C=C/c2ccc([N+](=O)[O-])o2)nc2ccccc2c1=O	56.6% (active)

Structure (SMILES)	inhibition
Cn1c(=O)c2ccccc2n(CC(=O)Nc2ccc3c(c2)OCCO3)c1=O	0.929%
c1ccc2cc(CCCc3cc4ccccc4cn3)ncc2c1	-39.5%
CC(=O)NC1=NN(C(C)=O)C(C)(c2ccc(Cl)s2)S1 (stereo not drawn)	14.9%
CC1CCCN(C(=O)c2ccc3c(c2)C(=O)N(CCC2=CCCCC2)C3=O)C1 (stereo not drawn)	2.05%
O=C(COC(=O)CC1CC2CCC1C2)NC(=O)NC1CCCC1 (stereo not drawn)	11.3%
CN(CCC(=O)Nc1cc(S(=O)(=O)N(C)C)ccc1Cl)CC(=O)Nc1ccc(F)cc1	11.6%
C=CCN(C(=O)Cn1ncc2c1-c1cc(C)ccc1OC2)c1ccccc1	8.04%
COc1ccc(S(=O)(=O)N2C[C@H]3CON(C)[C@H]3C[C@H]2c2cccc(Br)c2)cc1	6%
O=C1CCC(=O)N(c2ccccc2)N1	9.24%
C[C@H]1Cn2cnc(C(=O)N[C@@H](Cc3c[nH]c4ccccc34)C(=O)OC(C)(C)C)c2C(=O)N1	-4.95%
CCOC(=O)c1c(C)nn(-c2ncccc2NC(=O)CCC(=O)O)c1C	11.8%
O=C1C=CC(=O)N1c1ccc(N2CCCCC2)cc1	69.5% (active)
COc1ccc(-c2oc3ncnc(NCCCO)c3c2-c2ccc(OC)cc2)cc1	40.9% (active)
CCCCOC(=O)CNc1nnc(SCC(=O)OCC)[nH]c1=O	16.2%
O=c1c2ccccc2cnn1Cc1n[nH]c(=S)n1-c1ccccc1F	13.1%
Cc1nnnn1/C(=C\c1ccccc1)C(=O)OCC(=O)N1CC2(C)CC1CC(C)(C)C2 (stereo not drawn)	50.7% (active)
COC(=O)CSc1nc2c(c(C3CC=CCC3)c1C#N)CCC2 (stereo not drawn)	0.0766%
Cc1ccc(S(=O)(=O)N(CC(=O)Nc2cccc([N+](=O)[O-])c2)Cc2ccc(Cl)cc2)cc1	8.15%
O=c1oc2ccccc2cc1-c1cn(-c2ccccc2)c(=S)[nH]1	73.6% (active)
N#C/C(=C/c1cccc([N+](=O)[O-])c1)c1nnc2n1CCCCC2	40.7% (active)
O=C(CNCc1ccc(Cl)cc1)Nc1cccc(C(=O)O)c1	2.72%
CCN1CCN(C(=O)c2cc3cc4ccc(OC)cc4nc3s2)CC1	-78.9%
O=C(O)CCn1c(O)c(C=C2N=c3ccccc3=N2)sc1=S	48.3% (active)
Cc1[nH]c(=O)c(C(=O)/C=C/c2ccccc2)c2c1CCCC2	72.5% (active)

Structure (SMILES)	inhibition
CCOc1ccc(NCCC(=O)c2ccc3c(c2)OCO3)cc1	-129%
CCOC(=O)C(=Cc1ccccc1)C(=O)c1ccccc1	86.9% (active)
O=C(NCCc1c[nH]c2ccc(Cl)cc12)c1ccc([N+](=O)[O-])cc1	-9.18%
CSC1=NCCN1C(=O)c1ccc(S(=O)(=O)N2CCOCC2)cc1	4.81%
Fc1ccc(CNc2nc3ccccc3n3nnnc23)cc1	-134%
COc1ccc2c(C)c(CCC(=O)NC3CC3)c(=O)oc2c1C	-156%
O=C(C[n+]1ccc2c(c1)nnn2-c1ccccc1)c1ccc(Cl)cc1	-14.6%
CN1c2ccc(C=O)c3c(C=O)ccc(c23)N(C)C1(C)C	25.6%
O=C(O)c1ccc(N/N=C/c2ccc3ncccc3c2)cc1	54.5% (active)
C/C(=C\C(=O)c1ccccc1)Nc1cccc(O)c1	-359%
CN(C)S(=O)(=O)c1cc(NC(=O)CN2C(=O)NC3(CCCc4ccccc43)C2=O)ccc1Cl (stereo not drawn)	12.2%
CC(NC(=O)C(=O)NN=C1CCC(C(C)(C)C)CC1)c1ccccc1 (stereo not drawn)	13.2%
O=S1(=O)CCC(NC(=S)SCc2ccccc2Br)C1 (stereo not drawn)	37.1%
COc1ccccc1CNC(=O)COc1ccc(C)nc1[N+](=O)[O-]	-1.54%
COc1ccc(CCNC(=O)C(=O)NCC2OCCN2S(=O)(=O)c2ccc(F)cc2)cc1OC (stereo not drawn)	-5.35%
O=C(Nc1ccc2c(c1)OCO2)C1CC(c2c(F)cccc2Cl)=NO1 (stereo not drawn)	-228%
COCC(C)n1c(SCC(=O)NC2CCCCC2C)nc2ccccc2c1=O (stereo not drawn)	15%
COc1cc(/C=C(\C#N)C(=O)Nc2ccc3ccccc3c2)c([N+](=O)[O-])cc1OC	17%
O=S(=O)(N/N=C\c1cccn1-c1ccccc1)c1ccc2ccccc2c1	9.64%
COc1ccc(N2CCN(C(=O)COC(=O)c3cccc(S(=O)(=O)Nc4ccccc4OC)c3)CC2)cc1	12.6%
C[C@]12c3[nH]c4ccc(Cl)cc4c3CCN1C(=O)[C@@H](CC(=O)NCCCn1ccnc1)C[C@@H]2C(=O)N1CCOCC1	6.91%
Cc1nc(C(=O)N2CCCC(C(=O)c3ccc(Cl)cc3)C2)cs1 (stereo not drawn)	3.92%
O=S1(=O)CC(N2CCN(Cc3ccccc3F)CC2)CN1Cc1cn(Cc2cccc(C(F)(F)F)c2)nn1 (stereo not drawn)	1.15%
COCCn1c(SCC(=O)Nc2nc(C)cs2)nnc1C(C)C	9.65%

Structure (SMILES)	inhibition
Cc1c(Cl)cccc1NC(=O)CCC(=O)N/N=C/c1ccco1	6.46%
COc1ccc(-c2cnc3c(c2)C(=O)N([C@H](C)CO)C[C@@H](C)[C@H](CN(C)Cc2ccccc2)O3)cc1	-3.08%
CSc1ccccc1NC(=O)Cc1ccc(Br)cc1	-11.3%
O=C(CC12CC3CC(CC(C3)C1)C2)Nc1ccc2c(c1)COC2=O	-0.0166%
OCCNCCCCOc1ccccc1F	-0.6%
CCOC(=O)C(=Cc1ccccc1OC)C(=O)OCC	56.9% (active)
O=C(CCCn1c(=O)oc2ccccc21)Nc1cccnc1	2.59%
Cc1ccc(NC(=S)NC(NC(=O)Cc2cccc3ccccc23)C(Cl)(Cl)Cl)cc1 (stereo not drawn)	54.6% (active)
Cc1cc(Cl)c(S(=O)(=O)Nc2ccc3c(c2)OCCO3)cc1OCC(N)=O	43.7% (active)
N#C/C(=C(\O)CCl)c1nnc2n1CCCCC2	-5.99%
CCOC(=O)c1c(C)[nH]c2c1-c1ccccc1C(=O)C2=O	96.1% (active)
CC1CC(=O)Nc2ccccc2N1C(=O)COc1ccc2cc(Br)ccc2c1 (stereo not drawn)	10.2%
CCOC(=O)c1c(C)oc(C)c(C(=O)OCC)c1=O	0.843%
CCc1ccc(CNC(=O)C2CCN(c3nnc(C)c4c(C)n(-c5ccc(C)cc5)nc34)CC2)cc1	54.1% (active)
O=C(OC12CC3CC(CC(C3)C1)C2)c1ccc(NCc2cc(O)ccc2O)cc1	88.1% (active)
Cc1ccc(S(=O)(=O)NCC(=O)N(CC(=O)NCC2CCCO2)c2cccc(F)c2)cc1 (stereo not drawn)	8.25%
Cc1ccc(CCCOC(=O)C[N+]2(C)CCCCC2)cc1	1.23%
O=c1c(-c2ccccc2Cl)c[nH]n1-c1ccccc1	-21.8%
O=C(c1ccc2ccccc2n1)N1CCN(c2ccccc2Cl)CC1	-107%
CC(=O)Nc1ccc(/C(C)=N/NC(=O)CN(c2ccccc2Br)S(C)(=O)=O)cc1	1.74%
Cc1ccc2c(c1)N(CC(=O)N1CCOCC1)C(=O)CO2	7.44%

Reference: PubChem BioAssay AID624352 (Sanford-Burnham Center for Chemical Genomics, 2012)
